Inhibition data for 26 compounds are collected here from PubChem BioAssay AID504329 (Southern Research Specialized Biocontainment Screening …, 2011).

SMILES strings stand for the structures. Several values for one entry are separate records, joined by “and”; a condition that tells them apart may be missing. Equal entries are not always repeated. Out of some 340,000 compounds screened, about 1,000 (0.29%) were called active. Rule as the data show it: inconclusive = inhibition above about 27% without an active follow-up result; inactive = below that. These entries were drawn from the full list. Measured potencies and affinities stand elsewhere.

The inhibition is the drop in the measured response relative to a control, in per cent.

A short description of this experiment: NS1A inhibition, H1N1 influenza, cell based functional assay (AID 504329). The conditions noted are these: percent inhibition, at 12.5 µM, stronger effect = higher value.
Consider `Cc1noc(C)c1CSc1nnc2scc(-c3ccccc3)n12`, for which the inhibition was 0.06% (inactive).

As to `Cc1ccc(S(=O)(=O)NCCNC(=O)C2CCCNC2=O)cc1` (stereo unspecified), the inhibition is -2.4% (inactive).

On to `NNC(=O)COc1cccc(C(F)(F)F)c1`, for which the inhibition is -3.83% (inactive).

Consider `CC(C)CC(=O)C(=O)O`, for which the inhibition was 1.46% (inactive) and 3.24% (inactive).

As for `O=C(COC(=O)c1cccc(-n2cnnn2)c1)c1ccc(F)cc1`, the inhibition is -2.74% (inactive).

For `Cc1ccccc1-c1cccc([C@@H]2C[C@H]3[C@H](CON3C)CN2S(=O)(=O)c2ccccc2C)c1`, the inhibition was -6.53% (inactive).

Consider `Cc1ccc(S(=O)(=O)N2CCOCC2)cc1NC(=O)CNCc1ccccc1Cl`, for which the inhibition is -1.72% (inactive).

Take `COc1ccccc1CNCC(=O)Nc1cc(S(=O)(=O)N2CCCCCC2)ccc1Cl`: the inhibition is 2.82% (inactive).

For the compound `O=C(CNCc1ccncc1)Nc1cc(S(=O)(=O)N2CCCCC2)ccc1Cl`, the inhibition is -4.7% (inactive).

For the compound `Cc1ccc(S(=O)(=O)N2CCOCC2)cc1NC(=O)CSc1ccccn1`, the inhibition is -3.06% (inactive).

For `CS(=O)(=O)c1ccc(-c2cccc(NC(=O)COc3ccc(Cl)cc3)c2)nn1`, the inhibition was 7.16% (inactive).

Regarding `Fc1ccc(Oc2nccc(-c3ccc(Cl)cc3)n2)cc1`, the inhibition is -2.98% (inactive).

Take `CCN(C[C@H]1N[C@@](CC)(C(=O)OC)[C@H]2C(=O)N(Cc3ccccc3)C(=O)[C@@H]12)C(=O)C1CCCCC1`: the inhibition was -2.32% (inactive).

`O=C(NNC(=O)c1ccccc1Br)c1ccc2nc[nH]c2c1`: the inhibition is 22.1% (inactive).

Consider `CCOC(=O)C1(CC)NC(c2ccc(N(C)C)cc2)C2C(=O)N(C)C(=O)C21` (stereo unspecified), for which the inhibition was 9.29% (inactive).

As for `COc1ccc2c(c1)-c1c(ssc1=S)C(C)(C)N2S(=O)(=O)c1ccc(C)cc1`, the inhibition was 17.8% (inactive).

As for `CCOc1ccc2c(c1)-c1c(ssc1=S)C(C)(C)N2C(=O)c1ccco1`, the inhibition is 1.84% (inactive).

Consider `CCN(CC(=O)Nc1c(F)cccc1F)C(=O)CSc1ccccc1`, for which the inhibition was -8.64% (inactive).

As for `Clc1ccccc1/C=N/Nc1cc(N2CCOCC2)ncn1`, the inhibition was 17.6% (inactive).

For `Oc1ccccc1/C=N/Nc1ccnc(SCc2ccccc2)n1`, the inhibition is -3.79% (inactive).

For `COc1cccc(/C=N/Nc2cc(Cl)nc(C)n2)c1O`, the inhibition was -12.7% (inactive).

Turning to `COc1cc(N/N=C/c2ccc(N(C)C)cc2)ncn1`, the inhibition is -5.63% (inactive).

`COc1cccc(/C=N/Nc2c(Cl)cncc2Cl)c1O`: the inhibition is 1.36% (inactive).

As to `COc1ccc(/C=N/Nc2cc(OC)ncn2)cc1`, the inhibition is 3.33% (inactive).

In the case of `COc1ccc(/C=N/Nc2cc(N3CCOCC3)ncn2)c(OC)c1`, the inhibition is -0.39% (inactive).

On to `Oc1ccccc1/C=N/Nc1cccc2cccnc12`, for which the inhibition is -0.48% (inactive).
